In the library only some 7.6% were active in any assay of this set; here they are far more common.
Cy5 interf NS3h – enhances or quenches Cy5 fluorescence in NS3h assay | Cy5-dT15 DNA with NS3h, fluorescence interference; actives lie on both sides; signal over control mean, under 1 quenches | fluorescence interference ratio at 100 µM | 16,000 compounds, 6% hits;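 active = compound fluorescence over control fluorescence at most 0.8, a quencher, or at least a set upper limit, an enhancer; inactive = ratio between 0.8 and the set upper limit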
NS3h inh CB – hepatitis C NS3 helicase inhibition, primary screen; NS3h Cy5-dT15 DNA binding, fluorescence polarization; inhibition, % at 100 µM; 16,000 compounds, 1.6% hits; AID 687043;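 active = inhibition above the average over every tested compound plus 3 SD, cut at about 40% in these data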
NS3h confirm – hepatitis C NS3 helicase inhibition, confirmation. inhibition, % at 100 µM. shares compounds with NS3h inh CB. 240 compounds, 20% hits. NS3h binding to Cy5-dT15 DNA, fluorescence polarization;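 active = percent inhibition of 50% or more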
SSB-DNA FP CB – disrupts E. coli SSB binding to DNA in counter-screen. shares compounds with NS3h inh CB. E. coli SSB binding Cy5-dT15, fluorescence polarization. inhibition, % at 100 µM. 240 compounds, 40% hits;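 active = inhibition of at least 50%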;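 also: displacers lower Cy5 polarization so higher inhibition means more SSB displaced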
Target sequence (P0AGE0 whole entry, looked up): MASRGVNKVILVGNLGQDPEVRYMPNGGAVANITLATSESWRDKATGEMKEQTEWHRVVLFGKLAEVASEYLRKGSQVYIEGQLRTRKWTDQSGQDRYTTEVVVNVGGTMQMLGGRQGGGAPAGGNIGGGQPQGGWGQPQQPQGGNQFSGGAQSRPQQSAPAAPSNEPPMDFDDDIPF
Cy5 SSB interf – counter-screen for HCV NS3 helicase inhibitors: fluorescence interference; Cy5-dT15/E. coli SSB fluorescence interference; actives lie on both sides; 240 compounds, 8% hits; AID 720487; shares compounds with NS3h inh CB; fluorescence interference ratio at 100 µM;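 active = fluorescence interference ratio at or above 1.2, signal boosting, or at or below 0.8, signal quenching; inactive = ratio between 0.8 and 1.2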;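 also: ratio of compound well signal to mean negative control signal so 1 means no effect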
Cy5 interf conf – confirmation counter-screen for HCV NS3 helicase inhibitors: fluorescence interference | shares compounds with NS3h inh CB | Cy5-dT15 DNA/NS3h fluorescence interference counterscreen | fluorescence interference ratio at 100 µM, hits read low | 240 compounds, 44% hits | AID 720489;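 active = fluorescence interference ratio at or below 0.8 quencher or at or above a set limitenhancer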;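 also: ratio of compound fluorescence to mean of negative controls so 1 means no interference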
Starred values were filed as active, the others as inactive; x = no result shown.

SMILES	Cy5 interf NS3h	NS3h inh CB	NS3h confirm	SSB-DNA FP CB	Cy5 SSB interf	Cy5 interf conf
O=c1oc2ccccc2c(O)c1C=C1C=Nc2ccccc21	1	46*	31	39	0.91	0.96
CC(=O)CC(=O)Nc1c(Cl)cccc1Cl	1	6	x	x	x	x
O=C(O)CN1C(=O)/C(=C/c2ccc(OC(=O)c3ccccc3I)cc2)SC1=S	1	62*	31	26	0.93	0.76*
COC(=O)C1=C(C)NC(=O)NC1c1ccc(OCC(N)=O)cc1 (stereo unspecified)	0.93	9	x	x	x	x
CN(C)c1ccc(/C=C2\C(=O)Oc3ccccc3C2=O)cc1	1.1	26	x	x	x	x
O=C(/C=C/c1cccc(C(F)(F)F)c1)Nc1ccc([N+](=O)[O-])cc1	1	-1	x	x	x	x
O=S(=O)(Cc1ccccc1)NCCOc1ccccc1Cl	0.9	11	x	x	x	x
O=C(O)CN1C(=O)/C(=C\c2cccc([N+](=O)[O-])c2O)SC1=S	1.1	44*	11	30	0.89	0.73*
CC1CCN(Cn2[nH]c(=O)ccc2=O)CC1	1.1	-15	x	x	x	x
Cc1ccc([N+](=O)[O-])cc1N1C(=O)C2C3C=CC(CC3)C2C1=O (stereo unspecified)	0.88	18	x	x	x	x
Cc1cc(Cl)ccc1OCC(=O)Nc1c(C)ccc2nsnc12	1	0	x	x	x	x
O=C1NC(=S)S/C1=C\c1ccc(Oc2ccc([N+](=O)[O-])cn2)cc1	1	39	26	4	0.98	0.72*
CCN(CC)c1ccc(/C=C2/C(=O)NC(=O)N(c3ccccc3)C2=O)cc1	3.2*	86*	30	26	1.6*	1.8*
CCc1ccccc1N(CC(=O)Nc1cccc(C(F)(F)F)c1)S(C)(=O)=O	0.87	18	x	x	x	x
O=C1NC(=S)N(c2ccccc2)C(=O)/C1=C/c1ccc(-c2cccc(C(=O)O)c2)o1	1	83*	26	82*	0.84	0.79*
CN(C)/C=C/C=C/C=C1\CCC/C(=C\C=C\N(C)C)C1=O	0.91	55*	40	110*	0.86	0.96
COc1ccc(C2=C/C(=C/c3cccs3)C(=O)O2)cc1	1	27	x	x	x	x
COc1ccc(NC(=O)CN(c2cccc(Cl)c2)S(C)(=O)=O)c(OC)c1	1	4	x	x	x	x
CCC(=O)Nc1nc(C)c(-c2csc(Nc3cc(C)ccn3)n2)s1	0.98	14	x	x	x	x
Nc1cccc(NC(=O)CCC(=O)O)n1	1	1	x	x	x	x
COc1cccc(OCCOc2c(Cl)cc(/C=C3/SC(=S)NC3=O)cc2OC)c1	0.97	70*	45	47	0.97	0.79*
O=C(/C=C/c1ccco1)Nc1ccc(O)cc1C(=O)O	1	61*	39	93*	0.91	1
COc1ccccc1C=C1C(=O)c2ccccc2C1=O	0.99	26	x	x	x	x
COc1ccc(-c2c(-c3ccc(Cl)cc3)nn(-c3ccccc3)c2N)cc1OC	0.9	19	x	x	x	x
COc1ccccc1/C=C1\SC(=S)N(c2ccc(F)cc2)C1=O	1	-1	x	x	x	x
SMILES	Cy5 interf NS3h	NS3h inh CB	NS3h confirm	SSB-DNA FP CB	Cy5 SSB interf	Cy5 interf conf
Cc1ccc(C)n1/N=C1/NC(=O)CS1	0.97	90*	77*	107*	0.93	0.97
O=C(CN(c1ccccc1)S(=O)(=O)c1ccccc1[N+](=O)[O-])Nc1cccc(Cl)c1	1	-6	x	x	x	x
Nc1nnc(SCC(=O)N2c3ccccc3CCc3ccccc32)s1	1	-14	x	x	x	x
COc1ccc(Cl)cc1NC(=O)C1=C(C)NC(=S)NC1c1cccc([N+](=O)[O-])c1 (stereo unspecified)	0.87	5	x	x	x	x
O=C1NC(=Nc2ccc(O)cc2)S/C1=C\c1ccccc1	1.2	46*	12	11	0.94	0.98
N/N=C1\NC(=O)C(Cc2cccc([N+](=O)[O-])c2)S1 (stereo unspecified)	1.1	10	x	x	x	x
C/C(=N/N=C1\NC(=O)C(CC(=O)Nc2ccc(Cl)cc2Cl)S1)c1ccc(Cl)cc1 (stereo unspecified)	1.2	-29	x	x	x	x
COc1cc(/C=C2/SC(=S)NC2=O)cc(Cl)c1OCc1ccc(Cl)cc1Cl	1	48*	12	55*	0.94	0.85
O=C(/C=C/c1ccco1)NCc1ccc2c(c1)OCO2	0.94	3	x	x	x	x
COc1cccc(CN2CCN(Cc3ccc4ccccc4c3)CC2)c1	0.99	-7	x	x	x	x
COC(=NS(=O)(=O)c1ccc(Cl)cc1)c1ccccc1	1	4	x	x	x	x
COc1ccc(OC)c(/C=C/C(=O)Nc2ccc(C)c(Cl)c2)c1	1	14	x	x	x	x
Cc1cccc(N2C(=O)NC(=O)/C(=C\c3ccc(O)c(Cl)c3)C2=O)c1	1	65*	18	28	0.96	0.96
COc1ccc(OC)c(N2C(=O)NC(=O)C(=Cc3cccs3)C2=O)c1	1	95*	38	7	0.98	0.81
O=C1NC(=S)S/C1=C\c1ccc(-c2cc(Cl)ccc2Cl)o1	1.1	2	x	x	x	x
COc1ccccc1C(=O)NC(NC(=O)c1ccccc1OC)c1cccc([N+](=O)[O-])c1	0.99	11	x	x	x	x
O=C(O)CCN1C(=O)/C(=C/c2cn(-c3ccccc3)nc2-c2ccc(Br)cc2)SC1=S	0.97	146*	35	25	0.92	0.87
O=C1/C(=C\c2ccc(N3N=C(c4ccccc4)CC3c3ccccc3)cc2)SC(=S)N1C1CCS(=O)(=O)C1 (stereo unspecified)	1.2*	53*	29	32	1	0.87
CN(C1=NC(=O)SC1)c1ccc(O)cc1	1	35	x	x	x	x
O=C1C(=O)N(c2nc3ccccc3s2)C(c2ccccc2Cl)C1=C(O)c1ccccc1 (stereo unspecified)	1	39	-4	-2	1	0.76*
CCN1C(=O)/C(=C\c2cc(Br)ccc2OCc2ccccc2)SC1=S	1.1	0	x	x	x	x
COC(=O)c1c(C)oc2ccc(OCc3ccc([N+](=O)[O-])cc3)cc12	1	-4	x	x	x	x
Cc1nc(SCc2ccccc2)nc2ccccc12	0.83	17	x	x	x	x
CC(=O)Oc1cccc(N2C(=O)c3ccc(C(=O)c4ccc5c(c4)C(=O)N(c4cccc(OC(C)=O)c4)C5=O)cc3C2=O)c1	0.99	41*	2	11	0.98	0.91
O=c1oc(/C=C\c2ccccc2)nc2ccc(Br)cc12	1.1	9	x	x	x	x
SMILES	Cy5 interf NS3h	NS3h inh CB	NS3h confirm	SSB-DNA FP CB	Cy5 SSB interf	Cy5 interf conf
Cc1ccc(N(Cc2ccc(C(=O)NCCSc3ccc(Cl)cc3)cc2)S(C)(=O)=O)cc1C	0.93	0	x	x	x	x
CC(C)(C)c1cc(/C=N\Nc2ccc(C(F)(F)F)cn2)cc(C(C)(C)C)c1O	0.92	-6	x	x	x	x
Cc1cc(=O)[nH]c(Nc2nc(C)c3cccc(C)c3n2)n1	1.1	36	x	x	x	x
Cc1cccc(OCC(=O)NCCCN(C)C)c1	1.1	6	x	x	x	x
Cc1ccc(OCC(=O)O/N=C(/N)c2ccc([N+](=O)[O-])cc2)cc1	1	10	x	x	x	x
Cc1cc(C)c(-c2nn(-c3ccccc3)cc2C=O)c(C)c1	0.87	0	x	x	x	x

Screening results as filed in PubChem BioAssay.
